Sampled rows, rich in hits. Any-hit rate of the full collection: about 10%.
JMJD2A Tudor inh: blocks the human JMJD2A Tudor domain; Potency, µM (series often up to 114 µM), hits mostly inhibitors; AlphaScreen JMJD2A-Tudor / H3K4me3 peptide binding; O75164; AID 504339; actives 4.4% (n = 390,000); note: nearly all actives have a fitted effect of over 50% in size
HP1b chromo inh: blocks HP1-beta chromodomain binding to methylated histone tails | AlphaScreen HP1-beta / biotin-H3K9me3 peptide binding | Potency, µM (doses to about 114 µM), usual class: inhibitors | actives 0.56% (n = 390,000) | AID 540317; note: nearly all actives have a fitted effect of over 70% in size
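AlphaScreen: HP1-beta (50 nM) preformed 30 min with biotin-H3(1-18)K9me3 peptide (50 nM) in PBS pH 7.4, 0.01% Tween-20. Compound added for 30 min at RT, then streptavidin donor/nickel chelate acceptor beads (10 ug/mL) for 30 min.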
BAZ2B inh: blocks human BAZ2B. Q9UIF8. Potency, µM (doses to about 114 µM), hits mostly inhibitors. AID 504333. actives 4.4% (n = 360,000). AlphaScreen BAZ2B-H3K14Ac peptide displacement; note: nearly all actives have a fitted effect of over 60% in size
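AlphaScreen luminescence quantifies BAZ2B engagement of H3K14Ac peptide; the protein and biotinylated peptide are both at 50 nM final, buffer PBS pH 7.4 with 0.01% Tween-20, all steps at room temperature.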
GLS inh: glutaminase GLS (human) inhibition. O94925. AID 624170. Potency, µM (doses to about 45.5 µM), actives largely listed as inhibitors. GLS enzymatic activity, qHTS titration. actives 0.21% (n = 410,000)
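Two-point fluorescence kinetic (t0, 30 min RT) for hKGA; glutamate detected via glutamate oxidase–HRP–Amplex Red. Substrate: 1 mM L-glutamine solution; buffer 45 mM KH2PO4, pH 8.2.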
G9a block: G9a (human) methyltransferase inhibition; Q96KQ7; G9a H3K9 monomethylation, AlphaScreen, 2 h; Potency, µM (highest dose often 102 µM), usual class: inhibitors; actives 8.8% (n = 350,000); AID 504332; note: nearly all actives have a fitted effect of over 75% in size
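Signal arises when biotinylated H3K9 peptide, once monomethylated, bridges streptavidin donor and antibody-captured acceptor beads. Enzyme at 20 nM was preincubated 15 min with test compounds; peptide 500 nM and SAM 20 uM then reacted for 2 h.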
Each line names hits and unclear results; the compound was inactive in the other large screens. Calls come from the whole dose curve; as a rule, active = well fitted curve in the direction sought with a large enough effect; inconclusive = small, poorly fitted or top-dose-only effect, or another doubt; inactive = no such curve, though single readings can be large; an effect the other way counts as inactive or inconclusive.

Cc1cccc(OCC(=O)NC(Cc2c[nH]c3ccccc23)C(=O)O)c1C (stereo unspecified)	G9a block 40µM
O=C(O)c1cccnc1Nc1cccc(C(F)(F)F)c1	BAZ2B inh 79.4µM
O=C(CCc1ccccc1)Nc1sc2c(c1C(=O)O)CCCC2	none (no result: BAZ2B inh, G9a block)
COc1ccc(CCC(C(O)C(F)(F)F)S(=O)c2ccccc2)cc1 (stereo unspecified)	JMJD2A Tudor inh 40µM, G9a block inconclusive
CCN(CC)Cc1c(C(=O)N/N=C/c2ccccn2)nnn1-c1nonc1N	JMJD2A Tudor inh inconclusive, BAZ2B inh 11.2µM, G9a block inconclusive
CSc1ccc(CCNC(=O)C2CCCN(S(=O)(=O)N(C)c3ccc(F)cc3)C2)cc1 (stereo unspecified)	none
COc1ccc(/C=N/NC(=O)CN2CCN(Cc3ccccc3)CC2)cc1Br	none
O=C(O)CCc1ccc(S(=O)(=O)Nc2cc(C(F)(F)F)ccc2N2CCCC2)cc1	JMJD2A Tudor inh inconclusive, BAZ2B inh 79µM, G9a block 28µM
Cn1c(=O)c2c(-c3ccccc3)n(CCCN3CCOCC3)cc2n(C)c1=O	none
S=c1[nH]nc(-c2cccnc2)n1/N=C/c1cccs1	JMJD2A Tudor inh 3.55µM, G9a block 3.98µM
N#Cc1ccc(COC(=O)c2ccc(N3CCCC3)c([N+](=O)[O-])c2)cc1	JMJD2A Tudor inh inconclusive, BAZ2B inh inconclusive, G9a block inconclusive
CCNC(=S)N/N=C/c1cccc(OCc2c(F)cccc2Cl)c1	none
CC(=O)Nc1ccc(NC(=O)C(Sc2ccccc2)c2ccccc2)cc1 (stereo unspecified)	none
O=C(c1ccncc1)N1CCN(C(=O)c2cccc3ccccc23)CC1	none
COC(=O)c1ccc(CSc2nc3ccccc3c(=O)n2-c2ccc(OC)c(OC)c2)o1	none
COCCN(Cc1cc2cc3c(cc2nc1Cl)OCO3)C(=O)c1ccc(C)cc1	BAZ2B inh 10µM
CCOC(=O)CCNC(=O)CCNC(=O)C(c1ccccc1)c1ccccc1	none
S=C(Nc1ccc2nccnc2c1)N1CCOCC1	G9a block 45µM
O=C(NCC1CCCN(Cc2ccc3nonc3c2)C1)c1cccc(C(F)(F)F)c1 (stereo unspecified)	none (no result: G9a block)
Cc1cc(C)n(/N=C/c2c[nH]c3ccccc23)c(=O)c1	none
CC(=O)c1cc(-c2ccccc2)n(CCC(=O)NC(C)c2ccccc2)c1C (stereo unspecified)	BAZ2B inh inconclusive
C=CCn1c(C)cc(-c2csc(NC(=O)CCc3nc4ccccc4c(=O)[nH]3)n2)c1C	BAZ2B inh inconclusive, G9a block 31.6µM
Cc1cc(C)c(Cn2c(=O)n(CCCC(=O)NCc3ccc4c(c3)OCO4)c(=O)c3sccc32)c(C)c1	none
N#Cc1cccc(-c2nc(NCc3ccccc3)c3ccccc3n2)c1	none (no result: JMJD2A Tudor inh, HP1b chromo inh, BAZ2B inh, GLS inh)
CCN(CC)CCN(C(=O)CCOc1ccccc1)c1nc2c(F)cc(F)cc2s1	G9a block inconclusive (no result: BAZ2B inh)
CCc1ccc2nc(N(CCN(C)C)C(=O)c3ccc4ncsc4c3)sc2c1	JMJD2A Tudor inh 50.1µM, HP1b chromo inh inconclusive, BAZ2B inh inconclusive, G9a block 10µM
CC(=O)N1CCN(CC(=O)Nc2ccc(C)c(S(=O)(=O)N(C)C)c2)CC1	JMJD2A Tudor inh 5.6µM, HP1b chromo inh inconclusive, BAZ2B inh 79µM, G9a block 4.5µM
O=C(N/N=C/c1ccncc1)c1cc([N+](=O)[O-])cc([N+](=O)[O-])c1O	JMJD2A Tudor inh 79µM, BAZ2B inh inconclusive, GLS inh inconclusive, G9a block inconclusive
O=C(COC(=O)C1CCCCC1C(=O)N1CCc2ccccc21)NCc1ccco1 (stereo unspecified)	BAZ2B inh 50µM, G9a block 28µM
CCCCOc1ccc(C(=O)N(Cc2ccco2)Cc2ccco2)cc1	JMJD2A Tudor inh inconclusive
CCc1nnc(NC(=O)CN2CCN(c3ccccc3OC)CC2)s1	JMJD2A Tudor inh 56µM, HP1b chromo inh inconclusive, G9a block inconclusive
COc1ccccc1CNC(=O)CSc1nc(C)cs1	none
Cc1oc2c(c1C(=O)c1ccc(Cl)cc1)C(=O)C(=O)c1ccccc1-2	JMJD2A Tudor inh inconclusive, BAZ2B inh inconclusive, G9a block inconclusive
Cc1cccc(NC(=O)C2CCC(CNS(=O)(=O)c3csc(C(N)=O)c3)CC2)c1C (stereo unspecified)	none
Nc1nc(-c2ccco2)nn1S(=O)(=O)c1ccccc1	none
Nn1c(Cc2ccccc2)n[nH]c1=S	JMJD2A Tudor inh 10µM (no result: G9a block)

Screening data (PubChem BioAssay)
